Tg IFNy HTS: T. gondii growth inhibition with IFN-gamma, primary screen, cell-based; Toxoplasma gondii growth in IFN-gamma-treated host cells; hits give low values; activity change, negative = inhibition, % (test concentration not listed); actives 3.8% (n = 69,000); in the data active means activity change below about -70%, passing the limit was not always enough;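 further: host cells are HeLa cells infected with Toxoplasma gondii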
Numbers stand for hits; i = inactive; ! = not active in a repeat. The entries come from a sample that favours hits as a whole.

SMILES | Tg IFNy HTS
COc1cccc(S(=O)(=O)N(C)C[C@H]2OCc3ccccc3-c3c(n(C)c4ccccc34)C(=O)N([C@@H](C)CO)C[C@H]2C)c1 | -72.3
CC(C)c1ccc(NC(=O)Cn2ncc3c(N4CCN(c5ccccn5)CC4)ncnc32)cc1 | i
COc1c(F)cccc1C(=O)N1CCN(c2ncccc2C)CC1 | i
COc1ccc(Cl)cc1NC(=O)Nc1cc(C)nc2ccccc12 | -86
C=CCN(CC#Cc1ccccc1)Cc1ncc[nH]1 | i
CC(=O)NC(Cc1ccccc1)C(=O)NC1CCN(C(=S)Nc2ccccc2)CC1 (configuration not stated) | i
CNC(=O)c1ccc(CNC(=O)Cc2c(C)[nH]c3c(C)ccc(C)c23)o1 | i
Cc1ccccc1N1CCN(C2CCCN(C(=O)c3c[nH]c(=O)[nH]3)C2)CC1 (configuration not stated) | i
CC(NC(=O)CCN1CCN(c2ccccn2)CC1)c1ccc2c(c1)OCCO2 (configuration not stated) | i
O=C1N(CC2CCC2)CCCC1(O)CNCc1nc2ccccc2c(=O)[nH]1 (configuration not stated) | i
CCOc1ccc(NC(=O)Cn2ncc3c(N(CC)CC)ncnc32)cc1 | i
CCc1nnc(NC(=O)Cc2nn(C)c(=O)c3ccccc23)s1 | i
CCN1C(=O)CCc2cc(NS(=O)(=O)c3cc(F)ccc3F)ccc21 | i
CCCNC(=O)N1C[C@@H](C)[C@@H](OC)CN(C)C(=O)c2ccc(NC(=O)CC)cc2OC[C@@H]1C | i
O=C(Nc1ccc2c(c1)OCCO2)c1csc(-c2cccc3c2CCO3)n1 | i
O=C(O)C1CC(=O)N(Cc2scnc2-c2ccccc2)C1 (configuration not stated) | i
O=C(NCCc1csc(-c2ccc(Cl)cc2)n1)C(=O)Nc1ccc(F)cc1 | i
COc1ccc(NC(=O)CS(=O)CC(=O)Nc2ccc(N3CCOCC3)cc2)cc1 (configuration not stated) | i
CSc1ccc(C2c3[nH]c4ccccc4c3CCN2C(=O)c2ccccc2)cc1 (configuration not stated) | -88
O=S(=O)(c1cccs1)N1CCC2(CC1)CNc1ccccc12 | i
CCn1cc(C2CC(C(=O)N(C)c3ccccc3)N(C)S(=O)(=O)N2)c(C)n1 (configuration not stated) | i
COc1ccc(C2CC(=O)c3cnn(-c4nc5ccccc5s4)c3C2)cc1 (configuration not stated) | i
Cc1cc(C)n(-c2nc(-c3ccccc3)cc(-c3ccccc3)n2)n1 | i
O=C(Oc1cccc(-n2cnnn2)c1)c1cccs1 | i
Cc1nn(C2CCCCC2)c2c1C(c1nc[nH]c1C)CC(=O)N2 (configuration not stated) | i
SMILES | Tg IFNy HTS
CCOc1ccc2[nH]c(=O)c(CNCCO)cc2c1 | -101
CN(C)CCOc1ccc(/C(=C(/CCCl)c2ccccc2)c2ccccc2)cc1 | -88.5
O=C(NCC(c1cccnc1)c1c[nH]c2ccccc12)Nc1cccc(F)c1 (configuration not stated) | i
COCC(=O)N1C[C@H](C)[C@@H](OC)CN(C)C(=O)c2ccc(NC(=O)Nc3cccc(F)c3)cc2OC[C@@H]1C | i
CCOc1ccccc1-n1c(CCN)n[nH]c1=O | i
CCOc1ccc(-c2nc(CN(c3ccccc3OC)S(=O)(=O)c3ccccc3C)c(C)o2)cc1 | i
Cc1nn(-c2ccccc2)c(Cl)c1C(=O)Oc1ccc(OCc2ccccc2)cc1 | -97
CC(O)Cn1ccnc1-c1ccc(C#CCCO)cc1 (configuration not stated) | i
CC(C)(C)CC(Nc1nc(-c2cccnc2)nc2c1CNC2)c1cccnc1 (configuration not stated) | i
C=CCNC(=O)c1ccc(-c2cccc(C(C)=O)c2)o1 | i
O=C(NCCN1CCC(O)(c2ccc(F)cc2)CC1)c1c(F)cccc1F | i
Cc1oc(-c2ccc(C(=O)NCCc3cnc[nH]3)cc2)nc1CN1CCN(c2ccccc2)CC1 | -110
CC(C)c1nc(CCN(C)S(C)(=O)=O)n(-c2ccc3c(c2)OCCO3)n1 | i
c1ccc(C(c2ccccc2)c2nc(CSc3nnnn3-c3ccccc3)no2)cc1 | i
COc1cccc(C(=O)NCCc2sc(-c3ccc(F)cc3)nc2C)c1OC | i
c1cncc(N2CCOC3CCN(Cc4cccs4)CCC32)c1 (configuration not stated) | i
Fc1cccc(CNc2c3c(nc4cc(-c5cccc(Cl)c5)nn24)CCC3)c1 | -90.3
O=C(c1ccc(Oc2ccccc2)o1)N1Cc2cnn(CCO)c2C1 | i
Cc1cc(-c2ccc3c(c2)OCCO3)cnc1N | i
COc1ccc(CNC2=NCCNC23CCN(S(=O)(=O)c2ccc(CC(C)C)cc2)CC3)cc1 | i
O=C(C1CC2(CCNCC2)CN1)N1CCC2(C=Cc3ccccc32)CC1 (configuration not stated) | i
O=C(NCCc1csc(-c2ccc(F)cc2)n1)c1cccc(Br)c1 | -87
Cc1ccc(NC(=O)Cn2ncc3c(N4CCCCCC4)ncnc32)c(C)c1 | i
c1ccc2c(c1)CC(Nc1nc(C3CCCC3)nc3c1CNC3)CO2 (configuration not stated) | i
CCN1C(=O)CCc2cc(C(=O)N3CCOCC3)ccc21 | i
SMILES | Tg IFNy HTS
Cc1[nH]n(-c2ccccc2)c(=O)c1C(=O)c1ccccc1 | i
COc1cc(NC(=O)Nc2ccc(-c3nc(-c4ccc(C)cc4C)co3)cc2)cc(OC)c1 | i
Cc1cc(C)cc(NC(=O)N2CCC3(CC2)Nc2cc(C)ccc2-n2cccc23)c1 | -108
CCN(CC)c1ncnc2c1cnn2CC(=O)NCc1ccc(C)cc1 | -86
Cc1[nH]c2ccccc2c(=O)c1CCC(=O)NCC1(c2ccccc2F)CCOCC1 | i
COC[C@H]1CCCN1Cc1ccc(C(=O)Nc2cnn(C)c2)cc1 | i
COCCN1CC(c2ccccc2)OC2(CCN(C(=O)C(C)(C)C)CC2)C1 (configuration not stated) | i
NCC1CN(Cc2cc(C#CCO)cs2)CCO1 (configuration not stated) | i
CCc1[nH]c2c(CNC(=O)CCN(C)S(C)(=O)=O)cc(F)cc2c1C | i
O=C1CCCN1CCC1CCCCN1C(=O)Nc1cccc(Cl)c1Cl (configuration not stated) | i
COc1ccc(C(=O)NCCc2csc(-c3cccc(F)c3)n2)cc1OC | i
Cc1nc(C)c(-c2ccn(S(=O)(=O)c3cc(C(F)(F)F)cc(C(F)(F)F)c3)n2)o1 | i
O=C(c1ccco1)N1C2CCC1CC(c1ccc(F)cc1)C2 (configuration not stated) | i
CN1CCN(CCC2CCCCN2)CC1 (configuration not stated) | i
NCc1c[nH]c(=S)n1[C@H]1CCc2c(F)cc(F)cc2C1 | i
CCOc1ccc(-c2nc3c(s2)CN(S(=O)(=O)c2ccccc2Cl)CC3)cc1 | -89
CC(C)c1cc(C2CCN(C(=O)C3CCN(Cc4ccco4)CC3)CC2)[nH]n1 | i
O=C(Sc1ccc(Cl)cc1)c1cccnc1Oc1ccccc1 | -102
CN1CC2(CCN(C(=O)CCc3nc4cccnc4n3C)C2)OC1=O (configuration not stated) | i
CC1CCN(S(=O)(=O)c2ccc3c(ccc(=O)n3CC(=O)N3CCCCCC3)c2)CC1 | i
CCN1C(=O)CCc2cc(NC(=O)c3ccc(F)cc3)ccc21 | i
O=C(CCN1Cc2ccccc2C1=O)Nc1cnc2n1CCCC2 | i
CCSc1ccc(-c2sc(-c3ccc(F)cc3)nc2C)nn1 | i

Screening results from PubChem BioAssay.
